# Assay results: the supplement of paper PMC4166925
# ± gives the standard deviation of the averaged measurements. Over roughly 33,000 sequences, “E-score (dimensionless, -0.5 to 0.5)” has its median near -0.049; the highest 2% begin near 0.37. The sample holds the highest values, similar sequences and a random draw of the others, so the mix is not that of the screen.
# System: T1, PmTbr T-box DNA-binding domain (GST fusion)
# T1 sequence: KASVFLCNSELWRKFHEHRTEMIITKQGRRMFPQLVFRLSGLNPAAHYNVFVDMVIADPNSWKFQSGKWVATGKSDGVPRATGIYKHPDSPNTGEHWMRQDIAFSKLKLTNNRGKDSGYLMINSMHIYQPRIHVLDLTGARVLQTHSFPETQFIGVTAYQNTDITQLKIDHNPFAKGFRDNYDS
# Assay: PBM E-score of 8-mer (E-score (dimensionless, -0.5 to 0.5)); Tbr is Tbrain of the sea star Patiria miniata (Pm) or the sea urchin Strongylocentrotus purpuratus (Sp); higher = stronger binding preference
# Settings: the construct has about 5 more residues each side
# Experimental: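 Universal protein-binding microarray (Agilent AMADID 016060, 60-bp probes with a 35-bp variable region) incubated with 200 nM GST-fused Patiria miniata Tbr T-box DNA-binding domain (residues 272-466) in PBS pH 7.5. Scored for every ungapped 8-mer (given with its reverse complement) by the Universal PBM Analysis Suite as E-score (modified Wilcoxon-Mann-Whitney enrichment, range -0.5 to 0.5; >0.45 counts as bound) and Z-score of median probe intensity. Two replicate arrays (datasets 1 and 2).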
row,Sequence,PBM E-score of 8-mer
1,AACGAGTC,-0.154 ± 0.018
2,GGTGCTTA,0.0849 ± 0.048
3,CTCATCAC,0.249 ± 0.0053
4,CCACATTC,0.104 ± 0.038
5,ACTTGTGG,0.196 ± 0.014
6,AGTCGACA,0.253 ± 0.013
7,CTATGCAC,-0.129 ± 0.042
8,GTTAGGCA,-0.0852 ± 0.013
9,AACACCAT,0.3887 ± 0.0029
10,ATGAGAAC,-0.0696 ± 0.046
11,TGTGCTAA,0.346 ± 0.02
12,ACAAGCTA,-0.0967 ± 0.014
13,CCGCGAAC,0.271 ± 0.036
14,GGGTGTAA,0.385 ± 0.013
15,CTCACCAC,0.209 ± 0.054
16,ACACTTGC,0.407 ± 0.013
17,AAGGGATT,-0.212 ± 0.11
18,CGGCCTAA,-0.0861 ± 0.036
19,GTAACACA,0.3374 ± 0.0018
20,AGATCGTA,0.0776 ± 0.06
21,CCTGGCAC,0.371 ± 0.019
22,AGTTACCC,-0.0906 ± 0.018
23,ATATGTGA,0.24 ± 0.064
24,ACCTATTG,0.129 ± 0.034
25,AGCTGTGC,0.182 ± 0.0098

row,Sequence,PBM E-score of 8-mer
1,AACCTCAC,0.219 ± 0.015
2,ACCTGTGA,0.4002 ± 0.002
3,AGGTGACC,0.172 ± 0.052
4,ACGCAGCT,0.109 ± 0.075
5,CACGGGTC,0.0871 ± 0.051
6,AGCGCGAT,0.291 ± 0.0076
7,ACCAAAAA,-0.124 ± 0.021
8,ATGTGACC,0.112 ± 0.052
9,ACACACCT,0.445 ± 0.0069
10,ACGAGGTG,0.4446 ± 0.0042
11,AGTGTCGG,0.38 ± 0.0074
12,CATTGGGG,-0.0156 ± 0.035
13,CTGTGTGA,0.298 ± 0.018
14,ACACCTAT,0.4662 ± 0.00073
15,ATAAGGTA,0.0248 ± 0.096
16,CGGTGTAA,0.131 ± 0.037
17,ATGTCCGG,-0.174 ± 0.071
18,ATCGCGAT,0.38 ± 0.014
19,ACACAGTG,0.229 ± 0.005
20,CTCACCTC,0.449 ± 0.009
21,GGTTAGCA,0.314 ± 0.027
22,ACGGCTCT,-0.15 ± 0.033
23,TACTTTCA,0.0461 ± 0.077
24,GACGATCC,-0.0686 ± 0.12
25,CGGCCCTA,-0.249 ± 0.019

row,Sequence,PBM E-score of 8-mer
1,CACGTGTA,0.2502 ± 0.00031
2,CGTGACAG,0.27 ± 0.015
3,CGAAGCCG,0.155 ± 0.06
4,CACCTCAG,0.42 ± 0.0057
5,CTCGTCAA,0.141 ± 0.04
6,ACACTTAG,0.416 ± 0.0068
7,GTGAGAGA,0.319 ± 0.015
8,AGTTCACG,0.32 ± 0.02
9,ATTAAGTC,-0.233 ± 0.059
10,TGAAGCAA,-0.229 ± 0.055
11,AGTTGACA,0.407 ± 0.008
12,ACAAGTGT,0.391 ± 0.0052
13,AAGGAGGC,-0.181 ± 0.009
14,CGCAAAAC,0.0965 ± 0.0024
15,TCACCCGA,0.0689 ± 0.025
16,AGTTCTTG,-0.0105 ± 0.0029
17,TCCGCACA,0.104 ± 0.058
18,CCAGGTGC,0.379 ± 0.014
19,CTCCCAAC,-0.0412 ± 0.0027
20,CGACACCC,0.439 ± 0.022
21,ACGAAGCT,-0.143 ± 0.014
22,ATCACTTG,0.216 ± 0.045
23,ACGGTGAC,0.285 ± 0.0079
24,AAACCCGG,-0.207 ± 0.0074
25,GCGTGTTA,0.336 ± 0.036

row,Sequence,PBM E-score of 8-mer
1,TAAGGTGA,0.3578 ± 0.00067
2,AGGACCAC,-0.253 ± 0.12
3,CCTAGCAA,0.128 ± 0.069
4,CCTAAAAC,-0.00751 ± 0.035
5,AGAGTGTC,0.385 ± 0.0076
6,CACACTCA,0.3814 ± 0.0034
7,CCCGAGGG,-0.251 ± 0.11
8,CACACTCG,0.408 ± 0.011
9,AGTGTGAC,0.467 ± 0.0075
10,TAGGGCCA,-0.155 ± 0.032
11,CACGTTGG,0.261 ± 0.0042
12,CGGCGTGA,0.327 ± 0.0041
13,CGTGCGAC,0.277 ± 0.018
14,TAGGCCAA,-0.298 ± 0.065
15,CCACCTAG,0.264 ± 0.0049
16,GATTCACA,0.38 ± 0.041
17,CCCGATTA,0.0524 ± 0.024
18,AGCCATAG,-0.0194 ± 0.015
19,CTCGATCA,0.0196 ± 0.0013
20,ACATGGTG,0.243 ± 0.0055
21,ATGTCGGA,-0.0551 ± 0.054
22,CATGTCAA,-0.00945 ± 0.065
23,GGACCTAA,-0.0476 ± 0.0062
24,AACCTCGA,0.0311 ± 0.022
25,CTCTAACC,-0.103 ± 0.089

row,Sequence,PBM E-score of 8-mer
1,CATAGCAC,0.306 ± 0.029
2,TCTGCGAA,0.201 ± 0.038
3,CAGTGTCG,0.289 ± 0.0095
4,ACTTGTAA,0.0472 ± 0.082
5,CAGTCCTC,-0.118 ± 0.032
6,ATGTGTTG,0.398 ± 0.008
7,CTCGCGAA,0.368 ± 0.0047
8,TAGAACGA,-0.136 ± 0.028
9,AGACCTTC,-0.269 ± 0.022
10,CCCTCTCG,0.0695 ± 0.027
11,ATTTCACG,0.319 ± 0.026
12,CCTCTTAG,-0.103 ± 0.0023
13,GGTCACAA,0.212 ± 0.048
14,CGGTGACG,0.179 ± 0.047
15,CCACGTTA,0.131 ± 0.0074
16,CCGCGAAA,0.305 ± 0.027
17,AACTTCGA,0.0686 ± 0.023
18,AGTGCGAG,0.405 ± 0.021
19,ATCACTTC,0.293 ± 0.015
20,GGTGTCTA,0.376 ± 0.007
21,CCACCTAC,0.273 ± 0.049
22,TAGTGAGA,0.278 ± 0.022
23,GTCGCGAC,0.385 ± 0.0054
24,AGAATCTA,0.151 ± 0.0012
25,AGCGTTAA,0.265 ± 0.06

row,Sequence,PBM E-score of 8-mer
1,GGTCGATA,0.0375 ± 0.069
2,CTGTGACA,0.3356 ± 0.0016
3,GCACCCCA,0.242 ± 0.0042
4,GCACCTGC,0.395 ± 0.018
5,ACGTGTCT,0.198 ± 0.0036
6,AGGCGCGG,0.242 ± 0.019
7,GAGAAAAC,0.0669 ± 0.12
8,ACACTACG,0.283 ± 0.0065
9,CCCACCTC,0.2907 ± 0.0021
10,CTGTTAAC,0.281 ± 0.055
11,CTGGTGCC,0.128 ± 0.018
12,AATGGCTG,-0.207 ± 0.038
13,ACTTGTCA,0.4044 ± 0.0039
14,AATCACCT,0.311 ± 0.017
15,ACGCTAAC,0.257 ± 0.056
16,AGGGAACG,0.0301 ± 0.15
17,CACACTGC,0.168 ± 0.039
18,CTTCGCAA,0.336 ± 0.028
19,AGTGTCCC,0.176 ± 0.004
20,ATGCGTCA,0.161 ± 0.013
21,CCTAACAG,0.128 ± 0.033
22,CTAACACA,0.374 ± 0.035
23,AGTGTCGA,0.4188 ± 0.0041
24,ATACCTAT,-0.0294 ± 0.018
25,ACACCCTG,0.426 ± 0.026

row,Sequence,PBM E-score of 8-mer
1,AAATGTGT,0.432 ± 0.011
2,AAGGTGGG,0.221 ± 0.026
3,AATCTTCA,-0.068 ± 0.038
4,GAACACCC,0.1762 ± 0.00083
5,CCTTGAGC,-0.11 ± 0.019
6,AAGTGTTG,0.437 ± 0.006
7,ACAGGTCC,0.0798 ± 0.068
8,ACAGGTGA,0.406 ± 0.0049
9,ACGTGTAG,0.118 ± 0.015
10,AGGCGTCG,0.353 ± 0.029
11,AATCGCGT,0.169 ± 0.035
12,CCACCCCG,0.235 ± 0.033
13,ACGCGAAC,0.203 ± 0.043
14,GAATCATA,0.0757 ± 0.097
15,CACCCCCG,0.216 ± 0.014
16,AAGAACCC,-0.192 ± 0.042
17,AGAGGGTG,0.383 ± 0.011
18,AGCTGCCA,0.18 ± 0.026
19,AGGGTGTG,0.43 ± 0.027
20,GCACCCCC,0.226 ± 0.047
21,ATCACCAC,0.15 ± 0.0054
22,ACGATAAA,0.122 ± 0.051
23,CGCGCTAA,0.369 ± 0.0084
